# Inconclusive results are not listed. Values without a mark were called inactive. Calls of active or inactive are those of the source. Calls follow the shape of the dose curve; as a rule, active = well fitted activation curve with a large enough effect in the repeat runs; inconclusive = weak or mixed curves; inactive = flat fitted curve, though single readings scatter.
# Assay: A CellTox Green Cytotoxicity Assay to monitor cytotoxicity in HepG2 cells - 8 hour (AID 1224890); also: nearly all actives have a fitted effect of over 45% in size
# Settings: CellTox Green fluorescence; series mostly up to 76.8 µM; cytotoxicity increase: at the top concentration
# From the text: National Center for Advancing Translational Sciences [NCATS]
# NIH Chemical Genomics Center [NCGC]
# U.S. Environmental Protection Agency [EPA]
# National Institutes of Environmental Health Sciences [NIEHS]
# National Toxicology Program [NTP]
# Cell-based models are critical for drug discovery. Determining the natural cytotoxic effects resulting from test compounds is an essential research activity. A CellTox Green Cytotoxicity Assay to monitor cytotoxicity in real time of continues cell culture during 40 hours of the compound treatment was used to screen Tox21 10K library compounds in HepG2 cells. CellTox Green Cytotoxicity Assay is a nonlytic, homogeneous, biofluorescent method to measure cytotoxicity in cell culture after experimental manipulation. The assay system uses a proprietary asymmetric cyanine dye that is excluded from viable cells but preferentially stains the dead cell's DNA. […] Viable cells produce no appreciable increases in fluorescence. Therefore, the fluorescence signal produced by the binding interaction with dead cell DNA is proportional to cytotoxicity.
# The mixture of HepG2 cell suspension and reagents were dispensed at 600cells/6 ul/well in 1536-well tissue culture treated black solid bottom plates using a Multidrop dispenser. After the assay plates were incubated at a 37 C/5% CO2 incubator for 5 hours, 23 nL of compounds dissolved in DMSO, positive and negative controls was transferred to the assay plate by a pintool work station. The plates were incubated at 37 C for 40 hours. The fluorescence intensity were measured at 0h, 8h, 16h, 24h, 32h and 40h time points using ViewLux plate reader during compound treatment.
# % is scaled to controls: 0 for no effect and ±100 for the full control effect; potency is read from the fitted curve at half-maximal effect.
SMILES,cytotoxicity increase,Potency
COc1ccc([C@@H]2Sc3ccccc3N(CCN(C)C)C(=O)[C@@H]2OC(C)=O)cc1,-10.6% [at 35.3 µM],–
C=Cc1c(C)c2cc3[nH]c(cc4nc(cc5nc(cc1[nH]2)C(C)=C5CCC(=O)O)C(CCC(=O)O)=C4C)c(C)c3C=C,-14.8% [at 35.3 µM],–
NC1CCN(c2nc3c(cc2F)c(=O)c(C(=O)O)cn3-c2ccc(F)cc2F)C1 (stereo not given),0.634% [at 35.3 µM],–
O=C(c1ccccc1)c1ccc2n1CCC2C(=O)O (stereo not given),-10.8% [at 35.3 µM],–
O=C(O)C(c1ccc(Cl)cc1)c1ccc(Cl)cc1,-8.43%,–
CCCCCOC(=O)c1ccc(O)cc1,8.78%,–
Cn1c(=O)c2c(ncn2CC(O)CO)n(C)c1=O (stereo not given),-3.07% [at 35.3 µM],–
Nc1nc(N)c2nc(CNc3ccc(C(=O)N[C@@H](CCC(=O)O)C(=O)O)cc3)cnc2n1,2.43%,–
N#Cc1c(F)cccc1F,-0.598%,–
CC[C@]12CCCN3CCc4c(n(c5ccccc45)C(=O)C1)[C@@H]32,0.329% [at 35.3 µM],–
CC(C)(C)c1cc(CO)cc(C(C)(C)C)c1O,0.873%,–
O=C(NN1CCCC1)NS(=O)(=O)c1ccc(Cl)cc1,1.4% [at 35.3 µM],–
CCCCCCCCCCCCCCCCCBr,-11.1% [at 15.8 µM],–
CCC(C)N(C)C(=O)c1cc2ccccc2c(-c2ccccc2Cl)n1 (stereo not given),10.3% [at 35.3 µM],–
Cc1cc(NC(=O)C(=O)O)cc(C)c1Oc1ccc(O)c2c1CCC2,-13.4%,–
CC(C)c1cccc(C(C)C)c1NC(=O)NS(=O)(=O)c1cc(C(C)(C)O)co1,-0.306%,–
C#CCOC(=O)[C@@H](C)Oc1ccc(Oc2ncc(Cl)cc2F)cc1,2.79%,–
NC[C@H]1O[C@H](O[C@H]2[C@H](O)[C@@H](O[C@H]3O[C@H](CO)[C@@H](O)[C@H](N)[C@H]3O)[C@H](N)C[C@@H]2N)[C@H](O)[C@@H](O)[C@@H]1O,21.1% [at 6.97 µM],–
CCN(CC)CCOc1ccc2c(c1)C(=O)c1cc(OCCN(CC)CC)ccc1-2,0.678% [at 35.3 µM],–
COCCOCCOCCOCCOC,-1.41%,–

SMILES,cytotoxicity increase,Potency
CC(C)=CCCC(C)CC=O (stereo not given),-0.366%,–
COCCCCCCCCOCCC[Si](C)(O[Si](C)(C)C)O[Si](C)(C)C,-6.37%,–
CC(=O)NCCCS(=O)(=O)O,–,18.9 µM (active)
CC[C@H](C)[C@H](N)C(=O)O,-0.798% [at 35.3 µM],–
CCCCCCCCCCCCCCCC(=O)OC/C=C(C)/C=C/C=C(C)/C=C/C1=C(C)CCCC1(C)C,-4.1%,–
CCCC(C)C,0.218%,–
Cn1c(N)nc2nc[nH]c2c1=O,5.6%,–
CC1(C)[C@H]2CC[C@]1(C)[C@H](O)C2,-9.99%,–
CC(C)NCC(O)COc1ccc(CC(N)=O)cc1 (stereo not given),-17.1%,–
NC(N)=N/N=C/c1c(Cl)cccc1Cl,5.52% [at 35.3 µM],–
CCN(CC)CCNC(C(=O)OCCC(C)C)c1ccccc1 (stereo not given),-13.8% [at 35.3 µM],–
CCCCC(CC)COCCCN (stereo not given),9.8%,–
CC(C)(Oc1ccc(Cl)cc1)C(=O)OCCCOC(=O)C(C)(C)Oc1ccc(Cl)cc1,-11.2% [at 35.3 µM],–
CCCCCCCCCC=O,3.74%,–
CC(=O)c1ccc2c(c1)[C@H](NC(=O)c1ccc(F)cc1)[C@@H](O)C(C)(C)O2,-0.344%,–
CC(C)CCCC(C)CCO (stereo not given),12.3%,–
CN(C)CC[C@@H](c1ccc(Br)cc1)c1ccccn1,-5.89% [at 35.3 µM],–
CN1CCC(=C2c3ccccc3CCc3sccc32)CC1,5.38% [at 35.3 µM],–
CN(C)CCCOc1nn(Cc2ccccc2)c2ccccc12,2.47% [at 35.3 µM],–
N=C(N=C(N)N)N1CCOCC1,-2.22% [at 35.3 µM],–
